Assay outcomes deposited in PubChem by National Center for Advancing Translational Sciences (NCATS).
D2 PAM-1 – Beta-Arrestin HTS for Positive Allosteric Modulators of the Human D2 Dopamine Receptor: Potentiators; DiscoveRx D2 beta-arrestin cells, luminescence, 90 min; 100% = 57 uM dopamine signal; potentiation, % (no concentration beside the values); D(2) dopamine receptor (Homo sapiens), P14416; actives 0.23% (n = 360,000); in the data active = potentiation above about 50%; inconclusive = mostly about 30% to 49%
Target sequence (P14416 whole entry, looked up): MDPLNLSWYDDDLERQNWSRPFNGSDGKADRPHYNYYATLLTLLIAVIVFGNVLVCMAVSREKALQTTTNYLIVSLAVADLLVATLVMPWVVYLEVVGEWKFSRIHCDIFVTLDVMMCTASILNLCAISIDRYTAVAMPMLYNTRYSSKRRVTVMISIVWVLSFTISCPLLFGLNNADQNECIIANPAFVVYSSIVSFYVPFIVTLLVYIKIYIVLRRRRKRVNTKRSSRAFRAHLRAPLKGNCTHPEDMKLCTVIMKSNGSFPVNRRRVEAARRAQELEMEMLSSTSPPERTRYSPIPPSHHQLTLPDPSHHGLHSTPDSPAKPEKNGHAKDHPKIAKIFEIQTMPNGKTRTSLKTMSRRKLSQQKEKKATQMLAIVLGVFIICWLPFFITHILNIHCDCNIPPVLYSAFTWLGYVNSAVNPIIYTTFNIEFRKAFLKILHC
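D2 cells co-treated with compound plus 50 nM dopamine (EC20) for 90 min at 37 deg C to detect potentiation. Beta-arrestin recruitment was read as enzyme-fragment luminescence after 1 h at ambient temperature. Full response was set by 57 uM dopamine.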
D2 antagonist – HTS Assay for Allosteric Antagonists of the Human D2 Dopamine Receptor: Primary Screen for Antagonists | actives 2% (n = 340,000) | D(2) dopamine receptor (Homo sapiens), P14416 | HEK293 TREx D2 cells, calcium flux, dopamine EC80 | inhibition, % at 10 µM; in the data active = inhibition above about 30%; inactive = below that, where a call was filed; also: 0% is about no effect
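Cells plated overnight at 30 C with tetracycline; no-wash calcium dye, 30–90 min RT; 10 s baseline; compound pinned; 180 s read; EC80 dopamine added; another 180 s read.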
D2 PAM-2 – HTS Assay for Positive Allosteric Modulators of the Human D2 Dopamine Receptor: Primary Screen for Potentiators. D(2) dopamine receptor (Homo sapiens), P14416. HEK293 T-REx D2, calcium flux, EC20 dopamine potentiation. potentiation, % at 10 µM. actives 0.34% (n = 340,000). AID 485347, 2010;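 active = potentiation over 3 SD above the plate norm, cut at about 30% in these data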; also: 0% is about no effect
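Primary screen. Calcium kinetics in induced HEK293 T-REx D2 cells: compound pre-addition 180 s, EC20 dopamine, 180 s more.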
D2 ag-1 – Beta-Arrestin HTS for Positive Allosteric Modulators of the Human D2 Dopamine Receptor: Agonists | DiscoveRx PathHunter D2 beta-arrestin, luminescence, 90 min; 100% = 57 uM dopamine signal | activation, % (no concentration beside the values) | actives 0.084% (n = 360,000) | D(2) dopamine receptor (Homo sapiens), P14416; in the data active = activation above about 40%; inconclusive = between about 15% and that limit
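Agonist mode: compounds alone added to overnight-plated D2 PathHunter cells for 90 min at 37 C, with 57 uM final dopamine (EC100) defining full response. Beta-arrestin recruitment detected by chemiluminescent reagent, read after 1 h at ambient temperature.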
D2 ag-2 – HTS Assay for Allosteric Agonists of the Human D2 Dopamine Receptor: Primary Screen for Agonists. actives 0.53% (n = 340,000). AID 485358, 2010. HEK293 T-REx D2 cells, calcium flux agonist mode. activation, % at 2 µM;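 active = activation over 3 SD above normal in the single-dose calcium agonist read, cut at about 30% in these data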; also: 0% is about no effect
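Agonism scored from kinetic calcium signal (1 read/sec, 180 s) following compound pin transfer, after a 10 s baseline. Cells: HEK293 Trex line expressing inducible D2 receptor coupled to calcium, dye-loaded after overnight culture at 30 C.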
Active calls of the source: *; ? = inconclusive; nt = no result shown. Hits are enriched below; roughly 2.4% of the tested compounds scored in any of these assays.

SMILES	D2 PAM-1	D2 antagonist	D2 PAM-2	D2 ag-1	D2 ag-2
CCOCCCNC(=O)c1cc2c(=O)[nH]c3ccccc3c2s1	8	58*	-13	?	39*
O=C(NCc1ccccc1)c1cc(C2CCCCN2S(=O)(=O)c2cccc3cccnc23)on1 (configuration not stated)	3	nt	nt	-4	nt
O=C(O)c1cccc2c1-c1ccc(Cl)cc1C2	-9	nt	nt	-8	nt
COc1cc(OC)cc(C(=O)N2CCN(C(=O)c3cccc(F)c3)CC2)c1	6	31*	-1	1	0
O=c1oc2ccccc2n1CCn1c2ccccc2c2nc3ccccc3nc21	-8	4	76*	-3	1
Cc1ccc(C)c(Oc2coc3cc(OCC(=O)Nc4ccccc4C(C)C)ccc3c2=O)c1	nt	7	6	nt	1
COc1cccc(S(=O)(=O)N(C)C[C@H]2Oc3cc(Br)ccc3S(=O)(=O)N([C@@H](C)CO)C[C@H]2C)c1	4	nt	nt	3	nt
Nc1c(Cl)ncnc1NCCO	4	-1	2	-5	1
Cc1nc(-c2cccc(NC(=O)COc3ccc(Cl)cc3)c2)cs1	-54	70*	-16	-4	0
Cc1ccc(NC(=O)C2CC(=O)NC(N3CCCCC3)=N2)cc1Cl (configuration not stated)	-28	71*	-19	-3	-1
O=C(NOC(=O)c1c(F)cccc1Cl)c1ccc(Cl)c(Cl)c1	-10	-24	-2	-3	1
CCN1C(=O)CC(Sc2ccccc2C(=O)O)C1=O (configuration not stated)	4	-4	1	15	-1
COc1cc(C(=O)NCC(c2cccs2)N(C)C)cc(Cl)c1OC(C)C (configuration not stated)	-30	34*	-15	-4	1
COc1cccc(C(=O)Nc2cccc(OCC(=O)O)c2)c1	0	34*	4	-3	2
CCN(CC)CCn1c(NS(=O)(=O)c2ccc(C)cc2)nc2ccccc21	-40	51*	-19	-2	0
CCOC(=O)C1(c2csc(N)n2)COC(=O)C1 (configuration not stated)	3	44*	2	-4	1
Clc1ccc2c(c1)CCc1cccnc1C2=C1CCNCC1	nt	30*	nt	nt	nt
COc1ccc(Cl)cc1NC(=O)C(OC)c1ccccc1 (configuration not stated)	-23	30*	10	-3	0
O=C(OCCN1C(=O)c2cccc3c(N4CCOCC4)ccc(c23)C1=O)c1cccc(Cl)c1	-29	35*	-18	2	74*
CC(=O)N1CCN(C(=O)CCc2nc3ccccc3c(=O)[nH]2)CC1	-9	nt	nt	-3	nt
Cc1ccc(NC(=S)N2CCC(c3ccccc3)C2)c(Cl)c1 (configuration not stated)	-7	30*	-3	-3	-1
CCOc1ccc(S(=O)(=O)NC2=NCCCCC2)cc1	1	-7	71*	-2	0
Cc1cc(C(=O)COC(=O)c2ccc[nH]c2=O)c(C)n1C	19	-15	2	-1	1
CN(Cc1cccc(Cl)c1)C(=O)C1CCC(=O)N(C2CC2)C1 (configuration not stated)	-8	nt	nt	1	nt
Cc1ccc(C(=O)NCC(c2ccco2)N2CCCCC2)s1 (configuration not stated)	-30	36*	-14	-1	0
SMILES	D2 PAM-1	D2 antagonist	D2 PAM-2	D2 ag-1	D2 ag-2
Cc1cc2c(N=O)c(NO)ccc2[nH]1	63*	nt	nt	15	nt
O=C1CSc2ccc(S(=O)(=O)NCc3ccc(Cl)cc3)cc2N1	0	36*	0	8	0
COc1cc(OC)cc(C(=O)N2CCN(C3CCCCC3)CC2)c1	-8	-3	5	-2	0
O=c1c2ccccc2nc(-c2ccc([N+](=O)[O-])cc2)n1O	-7	4	31*	2	0
Cc1nn2c(NCc3ccccn3)c3c(nc2c1-c1ccccc1)CCC3	-12	40*	-11	-6	2
O=C(O)CC1Cc2ccccc2C1C(=O)O (configuration not stated)	-10	nt	nt	-2	nt
CN(C)/C=N/c1cc(=O)[nH]c(=O)n1CC1CC1	-7	-9	-1	-1	1
CCOCCCNCc1ccc(OC)c(OC)c1	-13	36*	-6	-1	-1
COc1ccc(NC(=O)COC(=O)Cn2cnc3ccccc3c2=O)cc1OC	-6	-11	0	-2	1
O=C(Cn1cnc2c(nnn2Cc2ccc(F)cc2)c1=O)Nc1cccc(F)c1	-3	37*	-4	1	1
COc1ccc(Cl)cc1NC(=O)NCc1ccco1	-11	18	-16	-5	0
O=C(NCCc1ccccc1)C(=O)NCC1OCCCN1S(=O)(=O)c1cccs1 (configuration not stated)	-12	-3	-1	-3	4
CCOC(=O)N1CCC(NC(=O)CS(=O)(=O)Cc2nc(-c3cccc(OC)c3)oc2C)CC1	-6	24	97*	0	0
O=S(=O)(Nc1ccc(O)c2ccccc12)c1ccc(Br)cc1	nt	21	2	nt	0
CC(=O)Nc1ccccc1C(=O)N1CC(C)OC(C)C1 (configuration not stated)	-16	1	40*	-1	1
C/C(CCN1CCCCc2nc(C)c(C)cc21)=N\O[C@H](C)c1cn([C@H](CO)Cc2ccccc2)nn1	nt	-2	2	nt	-1
COc1ccc(CCNCC(=O)Nc2c(C)cc(C)cc2C)cc1OC	-3	45*	8	6	-1
Cc1ccc2nc(CCl)[n+]([O-])c(-c3ccccc3)c2c1	3	-13	14	0	0
Cc1ccc2c(=O)cc(CSCC(=O)Nc3nnc(C)s3)[nH]c2c1	nt	nt	8	nt	-1
CCOc1ccc(-c2nnc(NC(=O)Cc3ccc(OC)cc3)o2)cc1	-7	35*	-8	-4	0
CN(C/C=C/c1ccccc1[N+](=O)[O-])Cc1ccccc1	-7	57*	-21	1	0
C=CCN(CC=C)CCOc1cccc2ccccc12	-14	26	-19	1	35*
